The text below walks through data of PubChem BioAssay AID2661 (Broad Institute, 2010).

The inhibition is the drop in the measured response relative to a control, in per cent.

Each structure is given as a SMILES string. About 240 (0.075%) of roughly 320,000 compounds were called active. The sample holds actives, similar compounds and a random draw of the others, so the mix is not that of the screen.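 How the source made its calls: active means inhibition at or above 25%, using the most active replicate where run in duplicate; inactive means inhibition below 25%.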

The target of this assay is Serine/threonine-protein kinase 33 (Homo sapiens) (UniProt Q9BYT3). The assay can be described thus: inhibitors of purified STK33 kinase, primary screen, biochemical, ADP-Glo luminescence, homogeneous, cell-free (AID 2661). The conditions noted are these: purified STK33, MBP phosphorylation, at 10 µM, active compounds read high. Background: ADP-Glo first removes unused ATP, then detects ADP through luciferase.
Sequence of Serine/threonine-protein kinase 33 (Homo sapiens) (Q9BYT3 whole entry, looked up): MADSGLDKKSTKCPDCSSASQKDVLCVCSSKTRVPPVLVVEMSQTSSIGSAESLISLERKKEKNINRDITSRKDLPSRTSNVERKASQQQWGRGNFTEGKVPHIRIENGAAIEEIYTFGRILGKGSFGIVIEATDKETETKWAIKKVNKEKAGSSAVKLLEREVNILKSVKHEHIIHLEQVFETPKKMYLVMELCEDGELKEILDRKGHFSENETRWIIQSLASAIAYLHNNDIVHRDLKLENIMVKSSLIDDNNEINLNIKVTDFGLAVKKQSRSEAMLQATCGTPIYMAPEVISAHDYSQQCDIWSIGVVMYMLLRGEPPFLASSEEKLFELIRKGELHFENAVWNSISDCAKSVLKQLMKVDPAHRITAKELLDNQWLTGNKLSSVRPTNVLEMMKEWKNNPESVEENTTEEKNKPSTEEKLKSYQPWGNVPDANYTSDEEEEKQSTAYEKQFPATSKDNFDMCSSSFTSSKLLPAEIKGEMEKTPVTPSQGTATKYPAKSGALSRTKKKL
As for `O=C(CN1C(=O)c2ccc([N+](=O)[O-])cc2C1=O)Nc1nnc(C2CC2)s1`, the inhibition is -0.729% (inactive).

As to `O=C1N=C(N2CCc3ccccc3C2)S/C1=C\c1ccc(O)cc1`, the inhibition is 11% (inactive).

Turning to `C=CCC[C@@H](Cc1ccc(F)cc1)C(=O)OC[C@H](Cc1c[nH]c2ccccc12)NC(=O)[C@@H](CC=C)CC(=O)N(CCO)Cc1ccccc1`, the inhibition is -0.461% (inactive).

Take `CC1CCN(C2=NC(=O)/C(=C/c3ccc(O)cc3)S2)CC1`: the inhibition was 25.8% (active).

In the case of `Cc1ccc(C(=O)Nc2ccccc2-c2ccccc2)cc1S(=O)(=O)Nc1ccccc1`, the inhibition was -1.82% (inactive).

In the case of `O=C(CN1C(=O)NC2(CCCCCC2)C1=O)Nc1ccc([N+](=O)[O-])cc1`, the inhibition was -2.25% (inactive).

As for `CSCCC1NC(=O)N(CC(=O)Nc2cccc(S(=O)(=O)N3CCCCCC3)c2)C1=O` (stereo not drawn), the inhibition was -1.42% (inactive).

With `O=C(Nc1cccc(S(=O)(=O)NC2=NCCC2)c1)c1ccc(F)cc1F`, the inhibition was -1.19% (inactive).

In the case of `Cc1ccc(NC(=O)c2ccc(Cl)nc2)cc1S(=O)(=O)N1CCOCC1`, the inhibition was -0.219% (inactive).

`Cc1cc(NC(=O)CSc2ncc(C(F)(F)F)cc2Cl)no1`: the inhibition is -0.4% (inactive).

For the compound `COc1cc(OC)cc(C(=O)NCC(=O)OCC(=O)NC(C)CCc2ccccc2)c1` (stereo not drawn), the inhibition is -0.78% (inactive).

As to `CC(C)CC1NC(=O)c2cc(Cl)ccc2-n2c1nc1ccccc1c2=O` (stereo not drawn), the inhibition is -0.406% (inactive).

Consider `O=C(COC(=O)c1ccc2c(c1)OCCO2)NCc1ccccc1Cl`, for which the inhibition is 0.627% (inactive).

With `CC(C)n1cnc2c(NCc3ccccc3)cc(N[C@@H](CO)Cc3ccccc3)cc21`, the inhibition is 0.0472% (inactive).

As for `CC(C#N)OC(=O)c1cccnc1SCC(=O)Nc1ccc2c(c1)OCO2` (stereo not drawn), the inhibition is 0.605% (inactive).

Regarding `C=CC[C@@H](CC(=O)N[C@H](CO)Cc1ccccc1)C(=O)N[C@@H](COC(=O)[C@@H](CC=C)Cc1ccc(F)cc1)Cc1c[nH]c2ccccc12`, the inhibition is -0.564% (inactive).

As to `O=C(Nc1cccc(S(=O)(=O)N2CCCCC2)c1)c1cncc(Br)c1`, the inhibition was -0.246% (inactive).

Regarding `O=C(COc1ccc(Br)cc1F)NCC1(N2CCCCC2)CCCCC1`, the inhibition is -1.07% (inactive).

`COc1ccc(C(=O)O)cc1S(=O)(=O)NC1CCN(Cc2ccccc2)CC1`: the inhibition is -0.986% (inactive).

Turning to `COc1ccc(CNc2nc(NCc3ccc(OC)cc3)c3ncn(C4CCCC4)c3n2)cc1`, the inhibition was -0.00506% (inactive).

On to `CC(=NNC(=O)c1ccc2nc[nH]c2c1)c1ccc(Br)cc1`, for which the inhibition was -0.319% (inactive).

For `CC1CC(=NNC(=O)C2COc3ccccc3O2)CC(C)(C)C1` (stereo not drawn), the inhibition was -2.29% (inactive).

Consider `COc1ccccc1C(=O)COC(=O)COc1ccc(C#N)cc1`, for which the inhibition is 5.03% (inactive).

As to `Oc1ccc(N=Cc2c(O)ccc3ccccc23)cc1`, the inhibition was 57.4% (active).

On to `O=C(COC(=O)c1ccc(F)cc1)NCC1COc2ccccc2O1` (stereo not drawn), for which the inhibition was -0.961% (inactive).

As for `CCOc1cc(/C=C2\SC(N3CCCCC3)=NC2=O)ccc1O`, the inhibition is 8.65% (inactive).

For the compound `CCOC(=O)[C@H]1[C@H]2COc3cc(OC)ccc3[C@@H]2N2C(=O)CN(Cc3ccc(Cl)cc3)C(=O)[C@@]12C`, the inhibition is 0.914% (inactive).

`COc1cc(S(=O)(=O)N2CCN(C(=O)C3CC3)CC2)ccc1NC(C)=O`: the inhibition is 0.285% (inactive).

As for `CC1CN(C(=O)c2ccc([N+](=O)[O-])s2)CC(C)O1` (stereo not drawn), the inhibition was -2.19% (inactive).

On to `O=C(COC(=O)c1cc(S(=O)(=O)N2CCOCC2)ccc1F)NC1CC1`, for which the inhibition was -1.08% (inactive).

`O=C(C[C@H]1C/C=C\C[C@@H](NC(=O)OCC2c3ccccc3-c3ccccc32)C(=O)O[C@@H](c2ccccc2)CNC1=O)N[C@H](CO)Cc1ccccc1`: the inhibition was 0.211% (inactive).

For the compound `CN1CCN(C(=O)c2ccc(-c3ccc(Br)cc3)o2)CC1`, the inhibition is -1.87% (inactive).

Regarding `C[C@]12CC[C@H](O)CC1=CCC1C2CC[C@@]2(C)C1CC[C@@H]2NC(=O)CCC(=O)O` (stereo partly drawn), the inhibition was -0.89% (inactive).

In the case of `O=C(COC(=O)c1ccncc1)Nc1ccc2c(c1)OCO2`, the inhibition is 0.121% (inactive).

Regarding `Cn1cccc1C(=O)OCC(=O)NCCc1ccccc1`, the inhibition is -0.939% (inactive).

As for `Oc1ccc(N=Cc2sc3ccccc3c2Cl)cc1`, the inhibition was 1.25% (inactive).

Take `O=C(Nc1ccccc1-c1nnn(CC(=O)N2CCN(c3ccccc3)CC2)n1)c1cccs1`: the inhibition is -0.118% (inactive).

In the case of `CC(C)(C)OC(=O)C[C@H]1C/C=C\C[C@@H](CC(=O)N[C@H](CO)Cc2ccccc2)C(=O)NC[C@@H](c2ccccc2)OC1=O`, the inhibition was -0.103% (inactive).

Turning to `CC(NC(=O)COC(=O)CCC(=O)c1ccc(Cl)cc1)c1ccccc1` (stereo not drawn), the inhibition is 0.0433% (inactive).

On to `CCOC(=O)[C@@H]1[C@H]2COc3ccc(Br)cc3[C@H]2N2C(=O)N(c3ccc(C)cc3)C(=O)[C@@]12C`, for which the inhibition is -0.0883% (inactive).

Regarding `Cn1nnnc1SCC(=O)Nc1sccc1C(N)=O`, the inhibition was 0.459% (inactive).

Regarding `O=C1CCC/C=C\C[C@@H](CC(=O)N(CCO)Cc2ccccc2)C(=O)NCCO1`, the inhibition was -0.894% (inactive).

As to `NC(=O)Nc1ccc(C(=O)OCC(=O)NC2CCCc3ccccc32)cc1` (stereo not drawn), the inhibition was -0.0928% (inactive).

With `COc1ccc2sc(-c3ccc(S(C)(=O)=O)cc3)c(-c3ccc(C(N)=O)cc3)c2c1`, the inhibition is 0.996% (inactive).

As for `CC1(c2ccccc2)NC(=O)N(CC(=O)N2CC(=O)Nc3ccccc32)C1=O` (stereo not drawn), the inhibition is -2.96% (inactive).

As for `COc1cc(NC(=O)COC(=O)c2ccc([N+](=O)[O-])s2)cc(OC)c1OC`, the inhibition is -0.723% (inactive).

Take `Cc1ccccc1SCC(=O)OCC(=O)N1CC(=O)Nc2ccccc21`: the inhibition is -0.869% (inactive).

As to `C[C@H](CO)N1C[C@H](C)[C@H](CN(C)C(=O)Nc2ccc(C(F)(F)F)cc2)Oc2c(NC(=O)c3ccncc3)cccc2C1=O`, the inhibition was -1.64% (inactive).

On to `COc1ccc(C(=O)COC(=O)c2c(C)noc2C)cc1Cl`, for which the inhibition is 0.472% (inactive).

Turning to `C=CC[C@@H](CC(=O)N[C@@H](CO)Cc1ccccc1)C(=O)N[C@H](COC(=O)[C@H](CC=C)CC(=O)OC(C)(C)C)Cc1ccccc1`, the inhibition was -0.409% (inactive).

As for `CC1Cc2ccccc2N1S(=O)(=O)c1cccc(C(=O)OCC(=O)N2CCOCC2)c1` (stereo not drawn), the inhibition was -1.13% (inactive).

Consider `Cc1csc2nc(COC(=O)c3cccc(N(C)C)c3)cc(=O)n12`, for which the inhibition was 0.859% (inactive).

Regarding `CN(Cc1ccc(F)cc1)C(=O)CN1C(=O)c2ccccc2S1(=O)=O`, the inhibition was -1.27% (inactive).

Turning to `CC(Oc1ccc2c(-c3ccccc3)cc(=O)oc2c1)C(=O)NC(Cc1c[nH]c2ccccc12)C(=O)O` (stereo not drawn), the inhibition is -3% (inactive).

As to `COc1ccc(C(=O)Nc2cc(S(=O)(=O)N3CCCC3)ccc2Cl)cc1`, the inhibition is 0.138% (inactive).

As to `CC1(C)CC[C@@]2(C(=O)O)C(C1)C1=CCC3[C@@]4(C)CC[C@H](O)C(C)(C)C4CC[C@@]3(C)[C@]1(C)C[C@H]2O` (stereo partly drawn), the inhibition is -0.618% (inactive).

Turning to `Cc1ccc(C)c(NC(=O)COC(=O)c2nn(C)c(=O)c3ccccc23)c1`, the inhibition is 0.213% (inactive).

As for `O=C(N=C1SC2CS(=O)(=O)CC2N1c1ccccc1)c1ccccc1` (stereo not drawn), the inhibition was 0.811% (inactive).

For the compound `O=C(CSc1nccn1-c1cccc(F)c1)NC1CCCC1`, the inhibition was 0.473% (inactive).

Take `CC(OC(=O)c1c(F)cccc1F)C(=O)NCCC1=CCCCC1` (stereo not drawn): the inhibition is -0.382% (inactive).

On to `S=C(Nc1cccc(Cl)c1)Nc1ccc2cn[nH]c2c1`, for which the inhibition was 27% (active).

Take `O=C(CNC(=O)c1n[nH]c2ccccc12)Nc1cc(Cl)ccc1Cl`: the inhibition is 1.57% (inactive).

With `O=C(Nc1nnc(-c2ccccc2)o1)c1cccc(S(=O)(=O)N2CCOCC2)c1`, the inhibition was -0.807% (inactive).

Consider `COc1cc(OC)cc(C(=O)NNC(=O)Cc2cccs2)c1`, for which the inhibition was -0.657% (inactive).

In the case of `COc1cc(/C=N/NC(=O)Cc2ccccc2)cc(OC)c1OC`, the inhibition is -2.17% (inactive).

`COc1ccc(C(=O)NC2CC2)cc1OC1CCN(Cc2cnn(C)c2)CC1`: the inhibition is 0.281% (inactive).

For the compound `O=C(Cn1cc(C(F)(F)F)ccc1=O)Nc1ccc2c(c1)OCCO2`, the inhibition was -0.216% (inactive).

As to `O=C(OCCN1C(=O)c2ccccc2C1=O)[C@@H]1CC(O)CN1S(=O)(=O)c1ccccc1[N+](=O)[O-]` (stereo partly drawn), the inhibition is -1.85% (inactive).

Regarding `COC(=O)[C@]1(Cc2ccccc2)N[C@H](CN(C)S(=O)(=O)c2ccc(F)cc2)[C@@H]2C(=O)N(Cc3ccccc3)C(=O)[C@@H]21`, the inhibition is 0.777% (inactive).

Take `CC(=O)NC(CC(=O)Nc1ccc(S(=O)(=O)N2CCOCC2)cc1)c1ccccc1` (stereo not drawn): the inhibition is 2.28% (inactive).

For `CCOc1ccc(Br)cc1S(=O)(=O)Nc1ccc(S(=O)(=O)Nc2cc(C)on2)cc1`, the inhibition is -0.663% (inactive).

On to `COc1ccc(S(=O)(=O)N2CCN(CC(=O)N3CCOCC3)CC2)cc1OC`, for which the inhibition was -0.603% (inactive).

In the case of `CN(CC(=O)Nc1ccc(C(N)=O)cc1)S(=O)(=O)c1ccc2c(c1)OCCO2`, the inhibition is -0.492% (inactive).

As for `O=C(Nc1cccc(S(=O)(=O)N2CCOCC2)c1)C12CC3CC(CC(C3)C1)C2`, the inhibition was -0.903% (inactive).

Regarding `Cc1ccc(C2(C)NC(=O)N(CC(=O)N3CC(=O)Nc4ccccc43)C2=O)cc1` (stereo not drawn), the inhibition was -1.43% (inactive).

For the compound `COc1ccc(OCC(=O)NNC(=O)C2CCC2)cc1`, the inhibition was -0.275% (inactive).

For `Cc1csc(=O)n1CC(=O)Nc1ccc(S(C)(=O)=O)cc1`, the inhibition is -0.384% (inactive).

For the compound `O=C(NNC(=O)c1ccc(Cl)nc1)c1ccc(Br)cc1`, the inhibition was -0.906% (inactive).
